Experimental findings from ChEMBL document CHEMBL3988442, “University of Dundee, Small-Polar-MMV Screening Library” (2021) are described below.

The structures appear in SMILES notation. For some assays here: Measured potencies and affinities stand elsewhere.

Design in all cases: scale not given: direction of the effect not stated beside the values
The target of test [1] is Protein translocase subunit SecA (Escherichia coli (strain K12)) (UniProt P10408). The experiment in a line: Assay to Identify E. coli SecA ATPase Inhibitors. Format: functional. As to conditions: 30 µM.
Chain of Protein translocase subunit SecA (Escherichia coli (strain K12)) (P10408 whole entry): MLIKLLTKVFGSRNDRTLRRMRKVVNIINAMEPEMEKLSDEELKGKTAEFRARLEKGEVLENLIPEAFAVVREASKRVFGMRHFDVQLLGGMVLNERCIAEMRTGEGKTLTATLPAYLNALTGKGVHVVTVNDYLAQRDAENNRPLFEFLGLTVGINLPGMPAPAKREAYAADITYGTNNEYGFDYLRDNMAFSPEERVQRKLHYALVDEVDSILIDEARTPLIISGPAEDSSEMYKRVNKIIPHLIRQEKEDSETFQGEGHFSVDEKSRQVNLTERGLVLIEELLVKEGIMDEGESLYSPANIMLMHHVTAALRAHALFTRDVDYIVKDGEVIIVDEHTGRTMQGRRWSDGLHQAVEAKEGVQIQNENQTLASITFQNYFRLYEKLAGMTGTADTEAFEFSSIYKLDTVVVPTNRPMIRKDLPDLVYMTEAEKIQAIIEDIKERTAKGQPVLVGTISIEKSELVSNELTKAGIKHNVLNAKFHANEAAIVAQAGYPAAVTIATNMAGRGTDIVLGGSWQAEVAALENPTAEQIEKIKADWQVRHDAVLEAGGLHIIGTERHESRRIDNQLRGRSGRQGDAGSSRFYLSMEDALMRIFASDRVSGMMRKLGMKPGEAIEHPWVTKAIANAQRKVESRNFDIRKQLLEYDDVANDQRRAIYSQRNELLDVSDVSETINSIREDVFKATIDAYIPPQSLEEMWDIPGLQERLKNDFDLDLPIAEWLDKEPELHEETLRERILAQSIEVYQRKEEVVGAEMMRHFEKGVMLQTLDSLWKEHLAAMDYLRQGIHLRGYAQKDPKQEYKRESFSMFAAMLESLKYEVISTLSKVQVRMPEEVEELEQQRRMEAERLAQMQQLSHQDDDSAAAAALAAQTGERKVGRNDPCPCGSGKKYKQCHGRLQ
Test [2] addresses T1, Ubiquitin-activating enzyme e1, putative (Leishmania donovani (strain BPK282A1)) (UniProt E9BSI1).
T1 sequence (whole entry): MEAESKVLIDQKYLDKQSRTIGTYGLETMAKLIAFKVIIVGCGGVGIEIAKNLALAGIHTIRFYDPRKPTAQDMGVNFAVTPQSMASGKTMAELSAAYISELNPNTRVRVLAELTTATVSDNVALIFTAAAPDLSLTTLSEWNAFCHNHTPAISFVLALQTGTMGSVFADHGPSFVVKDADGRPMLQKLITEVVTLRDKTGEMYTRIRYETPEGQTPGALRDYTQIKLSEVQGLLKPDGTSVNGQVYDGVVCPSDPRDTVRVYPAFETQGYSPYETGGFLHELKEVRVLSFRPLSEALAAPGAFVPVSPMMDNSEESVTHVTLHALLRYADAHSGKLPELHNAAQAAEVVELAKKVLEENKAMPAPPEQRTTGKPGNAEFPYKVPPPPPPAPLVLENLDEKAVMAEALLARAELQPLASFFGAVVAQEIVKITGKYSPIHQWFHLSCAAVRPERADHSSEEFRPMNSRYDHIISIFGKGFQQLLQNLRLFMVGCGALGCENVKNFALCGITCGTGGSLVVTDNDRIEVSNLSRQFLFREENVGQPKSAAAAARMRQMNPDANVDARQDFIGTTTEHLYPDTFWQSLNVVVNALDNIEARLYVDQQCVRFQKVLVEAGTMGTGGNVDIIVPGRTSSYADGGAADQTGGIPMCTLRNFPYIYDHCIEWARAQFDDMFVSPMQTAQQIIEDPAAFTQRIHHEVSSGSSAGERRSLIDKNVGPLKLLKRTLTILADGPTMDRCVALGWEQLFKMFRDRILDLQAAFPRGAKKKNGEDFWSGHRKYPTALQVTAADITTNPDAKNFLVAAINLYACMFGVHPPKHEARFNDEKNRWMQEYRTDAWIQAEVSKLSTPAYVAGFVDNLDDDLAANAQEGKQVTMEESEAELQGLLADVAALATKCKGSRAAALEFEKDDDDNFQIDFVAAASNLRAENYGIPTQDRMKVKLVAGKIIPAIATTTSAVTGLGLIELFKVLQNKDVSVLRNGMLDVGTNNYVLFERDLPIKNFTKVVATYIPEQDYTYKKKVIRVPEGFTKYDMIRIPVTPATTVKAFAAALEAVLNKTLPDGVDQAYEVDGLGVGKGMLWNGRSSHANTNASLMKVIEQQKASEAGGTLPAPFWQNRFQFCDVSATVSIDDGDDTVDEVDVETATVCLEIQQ
The experiment in a line: Leishmania donovani Ubiquitin Activating Enzyme (LdE1). Format: functional. As to conditions: 30 µM.

Test [3] concerns the target AMP-activated protein kinase, AMPK (Homo sapiens) (UniProt P54646+O43741+P54619+Q9UGJ0+Q9Y478+Q13131+Q9UGI9). Description: AMP-dependent Kinase enzyme assay. An in vitro enzyme assay that detects ADP turnover that is directly proportional to AMPK activity. This uses naive AMPK that is activated during the assay with MK-8722. Format: functional. As to conditions: 30 µM.

Test [4] deals with Sialic acid-binding Ig-like lectin 9 (Homo sapiens) (UniProt Q9Y336). The experiment in a line: Hs-Siglec9 ALPHAscreen SOP 20170721. The settings on record: 10 µM. A general note: Alpha assays give light when donor and acceptor beads are brought close together.
Chain of Sialic acid-binding Ig-like lectin 9 (Homo sapiens) (Q9Y336 whole entry): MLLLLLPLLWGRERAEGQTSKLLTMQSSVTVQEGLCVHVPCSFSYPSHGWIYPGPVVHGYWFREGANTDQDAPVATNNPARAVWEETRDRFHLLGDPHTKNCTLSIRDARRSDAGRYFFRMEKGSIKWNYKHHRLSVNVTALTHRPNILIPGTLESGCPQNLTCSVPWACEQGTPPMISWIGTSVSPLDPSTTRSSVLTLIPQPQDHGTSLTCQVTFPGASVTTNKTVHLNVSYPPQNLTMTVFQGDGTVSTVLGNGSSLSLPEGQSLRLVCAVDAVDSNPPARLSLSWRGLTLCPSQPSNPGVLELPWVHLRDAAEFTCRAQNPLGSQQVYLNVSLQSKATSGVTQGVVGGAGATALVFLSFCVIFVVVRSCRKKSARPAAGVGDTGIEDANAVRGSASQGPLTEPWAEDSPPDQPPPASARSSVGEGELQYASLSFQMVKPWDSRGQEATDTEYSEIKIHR
For test [5], the system named is Trypanosoma cruzi. The experiment in a line: Trypanosoma cruzi phosphomannomutase and mannose-1-phosphate guanylyltransferase assay. The test is classed as functional. The settings on record: 10 µM.
The target in test [6] is T2, Arginase-2, mitochondrial (Homo sapiens) (UniProt P78540).
T2 sequence (whole entry): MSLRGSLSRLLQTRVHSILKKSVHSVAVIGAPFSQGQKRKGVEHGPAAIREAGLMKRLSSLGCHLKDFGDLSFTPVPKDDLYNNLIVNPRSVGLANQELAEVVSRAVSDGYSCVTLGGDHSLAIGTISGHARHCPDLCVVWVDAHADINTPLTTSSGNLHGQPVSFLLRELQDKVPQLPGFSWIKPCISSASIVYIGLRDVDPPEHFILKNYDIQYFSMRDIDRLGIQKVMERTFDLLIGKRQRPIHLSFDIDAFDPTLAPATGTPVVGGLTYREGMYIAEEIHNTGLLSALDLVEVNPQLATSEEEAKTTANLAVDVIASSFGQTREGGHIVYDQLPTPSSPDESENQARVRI
The experiment in a line: in vitro enzyme assay to detect the production of urea directly proportional to the activity of Arginase II. Note: in the data most compounds retested in dose-response had high values. As to conditions: 33.3 µM. Format: functional.

The target of test [7] is T3, Proteasome subunit beta (Trypanosoma cruzi) (UniProt O96673).
T3 sequence (whole entry): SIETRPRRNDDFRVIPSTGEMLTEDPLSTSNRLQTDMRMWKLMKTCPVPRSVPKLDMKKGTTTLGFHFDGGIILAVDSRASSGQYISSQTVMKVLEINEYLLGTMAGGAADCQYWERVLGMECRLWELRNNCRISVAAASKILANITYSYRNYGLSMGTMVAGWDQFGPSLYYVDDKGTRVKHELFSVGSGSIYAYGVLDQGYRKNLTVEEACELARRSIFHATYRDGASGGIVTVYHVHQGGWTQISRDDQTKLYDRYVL
The experiment in a line: Trypanosoma cruzi proteasome chymotrypsin-like activity (TcProtChymo) assay. Note: in the data most compounds retested in dose-response had high values. The test is classed as functional. As to conditions: 9.37 µM.

The species named for test [8] is Homo sapiens. The experiment in a line: To identify inhibition of the IFN signalling (Jak-Stat) pathway via expression of an eGFP reporter gene under the control of an IFN-stimulated response element (ISRE) containing MxA promoter. Format: functional. The settings on record: 30 µM.
Test [9] addresses T4, Tyrosyl-tRNA synthetase, putative (Trypanosoma cruzi (strain CL Brener)) (UniProt Q4DSP6).
T4 sequence (whole entry): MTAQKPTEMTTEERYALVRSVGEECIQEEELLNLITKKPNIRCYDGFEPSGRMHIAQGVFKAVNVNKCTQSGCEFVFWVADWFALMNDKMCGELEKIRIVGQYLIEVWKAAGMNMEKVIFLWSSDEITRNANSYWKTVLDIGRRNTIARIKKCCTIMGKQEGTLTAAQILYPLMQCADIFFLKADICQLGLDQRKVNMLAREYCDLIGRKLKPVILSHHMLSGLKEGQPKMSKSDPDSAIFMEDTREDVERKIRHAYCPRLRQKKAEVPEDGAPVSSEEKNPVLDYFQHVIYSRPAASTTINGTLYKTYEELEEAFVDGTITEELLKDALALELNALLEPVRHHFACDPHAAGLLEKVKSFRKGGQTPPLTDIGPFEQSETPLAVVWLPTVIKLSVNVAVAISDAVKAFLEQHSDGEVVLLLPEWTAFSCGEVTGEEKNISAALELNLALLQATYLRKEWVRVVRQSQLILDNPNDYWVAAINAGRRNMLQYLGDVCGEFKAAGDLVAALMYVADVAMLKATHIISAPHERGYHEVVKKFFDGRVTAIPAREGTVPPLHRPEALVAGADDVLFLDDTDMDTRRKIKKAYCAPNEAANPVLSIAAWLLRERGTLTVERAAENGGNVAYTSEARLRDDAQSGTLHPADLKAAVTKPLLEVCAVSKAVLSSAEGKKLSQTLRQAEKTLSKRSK
Description: Trypanosoma cruzi tyrosyl tRNA synthetase (TcYRS) _High Tyrosine SOP. Note: in the data most compounds retested in dose-response had high values. The settings on record: 30 µM. Format: functional.

Test [10] concerns the target T4, Tyrosyl-tRNA synthetase, putative (Trypanosoma cruzi (strain CL Brener)). Description: Trypanosoma cruzi tyrosyl tRNA synthetase (TcYRS) SOP. The test is classed as functional. As to conditions: 30 µM.
The target of test [11] is Chromo domain-containing protein 1 (Saccharomyces cerevisiae (strain ATCC 204508 / S288c) (Baker's yeast)) (UniProt P32657). The experiment in a line: ScCHD-1 Enzyme Inhibition Assay. Note: in the data most compounds retested in dose-response had high values. Format: functional. As to conditions: 30 µM.
Chain of Chromo domain-containing protein 1 (Saccharomyces cerevisiae (strain ATCC 204508 / S288c) (Baker's yeast)) (P32657 whole entry, the tested form may be a part): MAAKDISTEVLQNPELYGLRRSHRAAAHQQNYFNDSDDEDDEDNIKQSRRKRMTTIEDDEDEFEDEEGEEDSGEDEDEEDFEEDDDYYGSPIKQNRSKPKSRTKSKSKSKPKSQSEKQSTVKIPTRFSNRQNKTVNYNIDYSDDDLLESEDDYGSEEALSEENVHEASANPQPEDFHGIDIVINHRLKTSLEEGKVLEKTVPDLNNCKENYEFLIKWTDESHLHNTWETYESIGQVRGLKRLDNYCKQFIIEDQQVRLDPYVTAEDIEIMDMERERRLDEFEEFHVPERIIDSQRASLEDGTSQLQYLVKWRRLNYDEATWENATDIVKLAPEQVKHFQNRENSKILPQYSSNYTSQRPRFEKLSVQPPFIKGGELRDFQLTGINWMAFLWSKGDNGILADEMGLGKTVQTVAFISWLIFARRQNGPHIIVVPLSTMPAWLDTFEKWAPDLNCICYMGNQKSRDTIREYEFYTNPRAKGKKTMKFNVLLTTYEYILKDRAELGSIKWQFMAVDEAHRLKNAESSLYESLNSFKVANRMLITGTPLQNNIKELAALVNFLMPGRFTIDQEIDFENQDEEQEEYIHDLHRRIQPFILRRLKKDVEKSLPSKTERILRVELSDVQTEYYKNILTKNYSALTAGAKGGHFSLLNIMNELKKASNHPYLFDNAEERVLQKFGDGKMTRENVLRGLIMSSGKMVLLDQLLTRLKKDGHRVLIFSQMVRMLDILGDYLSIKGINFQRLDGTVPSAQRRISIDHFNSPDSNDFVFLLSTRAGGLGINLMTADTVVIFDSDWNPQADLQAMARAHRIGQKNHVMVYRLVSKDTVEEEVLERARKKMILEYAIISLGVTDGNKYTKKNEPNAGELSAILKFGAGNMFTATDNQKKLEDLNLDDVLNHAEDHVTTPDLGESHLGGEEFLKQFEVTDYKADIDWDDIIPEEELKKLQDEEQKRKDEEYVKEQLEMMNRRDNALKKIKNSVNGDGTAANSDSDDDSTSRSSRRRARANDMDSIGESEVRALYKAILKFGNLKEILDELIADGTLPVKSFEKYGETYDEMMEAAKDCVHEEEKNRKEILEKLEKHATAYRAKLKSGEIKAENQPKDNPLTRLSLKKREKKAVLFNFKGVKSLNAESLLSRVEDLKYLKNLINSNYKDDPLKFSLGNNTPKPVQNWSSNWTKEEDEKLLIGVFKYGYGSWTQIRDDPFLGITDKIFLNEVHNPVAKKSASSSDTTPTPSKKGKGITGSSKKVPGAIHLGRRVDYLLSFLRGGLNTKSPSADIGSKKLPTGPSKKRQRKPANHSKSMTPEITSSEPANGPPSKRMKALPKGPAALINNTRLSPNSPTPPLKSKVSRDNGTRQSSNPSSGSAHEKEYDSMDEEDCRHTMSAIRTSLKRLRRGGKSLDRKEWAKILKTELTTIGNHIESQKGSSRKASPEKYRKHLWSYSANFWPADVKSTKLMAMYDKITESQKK

On to `Cc1ccc(C(C)N(C)Cc2nc3c(cnn3C)c(=O)[nH]2)cc1` (stereo not given), for which the Percent Effect is 0.32% in test [1]; 16.2% in [2]; -5.9% in [3]; 6.25% in [4]; 1.21% in test [5]; 3.88% in test [6]. The Percent Effect in test [7] is 15.8%; in [8] it was 21.7%; in test [9], 7.92%; in test [10] it was 13.4%; in [11], -7.48%.

Regarding `CC(C)CCN1Cc2c(C(=O)O)ncn2-c2ccccc2S1(=O)=O`, the Percent Effect was 0.538% in [1]; 16.2% in [2]; 16.3% in test [3]; -10.3% in test [4]; -3.42% in [5]; 0.319% in test [6]. In addition, the Percent Effect in test [7] was 10.7%; in [8] it was 10.4%; in test [9], 4.32%; in test [10], 10.3%; in [11], -8.5%.

For the compound `CCOc1ncccc1NC(=O)N1CCc2ccccc2C1`, the Percent Effect is -2.4% in [1]; -5.41% in test [2]; -19.1% in test [3]; 3.06% in test [4]; -2.14% in [5]; 7.95% in [6]. Further, the Percent Effect in test [7] is 0%; in test [8], -3.53%; in [9], -1.98%; in test [10], -1.22%; in test [11], 9.66%.

With `CCc1nc(NCCCOC)c2c(n1)c(C)nn2C`, the Percent Effect was 0.06% in [1]; 17.3% in [2]; 0.763% in test [3]; 2.98% in test [4]; 1.18% in test [5]; -0.176% in test [6]. Besides, the Percent Effect is 20.1% in [7]; 29.9% in test [8]; 5.29% in test [9]; 17.9% in test [10]; -11.5% in test [11].

Take `O=C(Cn1c(=O)n(Cc2ccco2)c2ncccc21)NC1CCCCC1`: the Percent Effect is -8.09% in test [1]; 14.9% in [2]; -4.42% in test [3]; 11.5% in [4]; 8.5% in test [5]; -4.41% in test [6]. The Percent Effect in [7] was 18.6%; in test [8], 3.85%; in test [9], 6.45%; in [10], 14.3%; in test [11] it was 53%.

Consider `COC(=O)c1cc(OCC2CCC2)cc(C(=O)N[C@@H]2CNCC[C@H]2O)c1`, for which the Percent Effect is -7.97% in test [1]; 0% in test [2]; -18.2% in [3]; 10.2% in test [4]; -0.392% in [5]; -2.73% in test [6]. Further, the Percent Effect was 4.44% in test [7]; 36% in test [8]; 0% in [9]; 0% in test [10]; -7.21% in [11].

Take `Cc1occc1C(=O)N1CCO[C@H]2[C@@H](Oc3ccccn3)CC[C@@H]21`: the Percent Effect in test [1] was -1.87%; in test [2], 0%; in [3], 5.36%; in [4] it was 1.56%; in test [5], 0.984%; in [6], 0.699%. Further, the Percent Effect turned out to be 9.25% in test [7]; 5.34% in test [8]; 3.19% in test [9]; 3.85% in test [10]; 4.85% in test [11].

Regarding `CC[C@@]1(O)CCN(C(=O)c2ccc(-c3cccc(F)c3)cc2)C[C@H]1O`, the Percent Effect in test [1] was -2.8%; in [2], 4.17%; in test [3], -2.66%; in test [4] it was -8.29%; in [5], -3.6%; in [6], 0.883%. Besides, the Percent Effect in test [7] was 13.3%; in [8], 16.4%; in [9], 2.1%; in test [10] it was 10.3%; in test [11], -3.01%.

As for `CCCc1nc(NCCCO)c2c(n1)c(C)nn2CC`, the Percent Effect in test [1] is -3.3%; in [2], 6.67%; in test [3], 9.08%; in test [4], 11.8%; in test [5] it was -1.38%; in test [6], -9.33%. The Percent Effect in test [7] is 14.2%; in test [8], 12.4%; in test [9] it was 8.47%; in test [10] it was 12.8%; in [11] it was -10.1%.

Consider `Cc1ccc(C(=O)N2CCCC(NC(=O)C(C)C)C2)c(O)c1` (stereo not given), for which the Percent Effect is -4.49% in test [1]; 16.2% in [2]; -12.8% in [3]; 11.8% in test [4]; 3.87% in [5]; -4.41% in test [6]. Further, the Percent Effect in [7] is 11.9%; in test [8] it was 6.82%; in test [9], 8.37%; in [10], 25.9%; in [11], -10.5%.
